Data on 26 molecules can be found in PubChem BioAssay.

Active and inactive are the calls of the source. Unless noted, how the calls were made is not given here.
Further: test concentration not given here.

A short description of the first assay: P. aeruginosa biofilm formation inhibitors, primary screen, strain PAO1, LB-PBS medium, absorbance 600 nm (AID 1176). The settings on record: P. aeruginosa PAO1 growth/biofilm, A600, 12 h; higher = more signal.
For the molecule `CC(C)CNC(=O)[C@@]1(C)c2ccccc2C(=O)N(Cc2ccccc2)[C@H]1c1ccc(CO)cc1`, the z-score was -0.273 (inactive).

Consider `C=CCC(OC(C)=O)[C@@H]1[C@@H](N(Cc2ccc(-c3ccccc3)cc2)C(=O)c2cccc3ccccc23)c2cc(OCCCO)ccc2N1C(=O)c1ccc2ccccc2n1` (stereo partly specified), for which the z-score is 0.161 (inactive).

Take `COc1ccc([Si](C)(C)[C@@H]2[C@@H](CCO)O[C@]3(C(=O)N(Cc4ccccc4)c4ccc(N5C(=O)COc6ccccc65)cc43)[C@H]2C)cc1`: the z-score was 1.2 (inactive).

As to `C=C(COC)/C(=C/C[C@@H](OC(=O)c1ccncc1)c1cccc(OCCO)c1)c1cc(C(=O)OC)ccc1OC`, the z-score was 0.236 (inactive).

In the case of `O=C1NC(=O)C2C1C=CC(C(O)c1ccc3c(c1)OCO3)N2Nc1ccc(Cl)cc1Cl` (stereo unspecified), the z-score was 1.38 (inactive).

`[N-]=[N+]=NCc1ccccc1C[C@@]1(C(=O)NCCN2CCOCC2)N=C(c2ccc(OCCCO)cc2)O[C@@H]1c1ccccc1CN=[N+]=[N-]`: the z-score is 1.13 (inactive).

In the case of `C[N+](C)(C)CCCCCCNC(=O)[C@@H]1C[C@@H]2C(=O)NCC(=O)N2[C@@H]1c1ccc(O)cc1`, the z-score is -0.447 (inactive).

With `COC(=O)[C@@]1(Cc2ccccc2N=[N+]=[N-])N=C(c2ccc(OCCCO)cc2)O[C@H]1c1ccccc1`, the z-score is 0.77 (inactive).

`COCCOC(=O)N1C(=O)[C@@]2(c3cc(C#Cc4ccc(OC)cc4)ccc31)[C@H](C(=O)N1CCc3cc(OC)c(OC)cc3C1)[C@H]1C(=O)O[C@H](c3ccccc3)[C@H](c3ccccc3)N1[C@@H]2c1ccc(OCCO)cc1`: the z-score was 1.27 (inactive).

For `O=C1O[C@H](c2ccccc2)[C@H](c2ccccc2)N2[C@H]1[C@@H](C(=O)N1CCCCCCC1)[C@]1(C(=O)Nc3ccc(C#CCCO)cc31)[C@H]2c1ccc(OCCO)cc1`, the z-score was 0.0568 (inactive).

As for `CCCC[C@H]1OB(O)C[C@H]2C1=C(COc1ccccc1)Cn1c(=O)n(-c3ccccc3)c(=O)n12`, the z-score is 0.294 (inactive).

The nature of the next assay: S. cerevisiae RM11-1a growth modifiers, primary screen, strain RM11-1a, OD600, basal, 24 h (AID 1177).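 Further: cultures grown under basal conditions with no added stressor.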 The settings on record: OD600, 24 h, higher = more signal, called active from +8 up or from −8 down.
Take `N#Cc1ccc(NN2C(C(O)c3ccccc3)C=CC3C(=O)N(c4ccccc4)C(=O)C32)cc1` (stereo unspecified): the z-score was -0.323 (inactive).

In the case of `O=C(NCc1ccccc1)[C@]1(Cc2ccccc2)N=C(c2ccc(OCCCO)cc2)O[C@@H]1c1ccccc1`, the z-score is 3.75 (inactive).

As for `CC(C)CCC[C@@H](C)[C@H]1CC[C@@]2(C)C3=C(CC[C@]12C)[C@@]1(C)CC[C@H](OC(=O)C(C)(C)C)C(C)(C)C1CC3` (stereo partly specified), the z-score is -4.69 (inactive).

Consider `NC(=O)NCC#Cc1ccc2c(c1)[C@]1(C(=O)N2)[C@H](c2ccc(OCCO)cc2)N2[C@H](c3ccccc3)[C@H](c3ccccc3)OC(=O)[C@H]2[C@@H]1C(=O)N1CCCCCCC1`, for which the z-score is 2.58 (inactive).

Turning to `[N-]=[N+]=Nc1ccccc1[C@H]1OC(c2ccc(OCCCO)cc2)=N[C@@]1(Cc1ccccc1)C(=O)NCc1ccccc1`, the z-score is -0.947 (inactive).

For the molecule `COCCOC(=O)N1C(=O)[C@@]2(c3cc(C#CCC(C(=O)OC)C(=O)OC)ccc31)[C@H](C(=O)N1CCCCCCC1)[C@H]1C(=O)O[C@H](c3ccccc3)[C@H](c3ccccc3)N1[C@@H]2c1ccc(O)cc1`, the z-score is 0.451 (inactive).

For `C=CC[C@]1(C(=O)NCC(O)CO)N=C(c2ccc(OCCCO)cc2)O[C@H]1c1ccccc1N=[N+]=[N-]` (stereo partly specified), the z-score was 0.329 (inactive).

As to `O=C(Nc1cc(Br)ccc1C(=O)NCc1cccc(O)c1)c1ccccc1`, the z-score is 0.659 (inactive).

Take `CC1CC/C=C\[C@H]2OC34C=CCN(c5ccc(Cl)cc5)C(=O)[C@H]3N(C(CO)C(C)C)C(=O)[C@]4(C)C2C(=O)O1` (stereo partly specified): the z-score was -0.245 (inactive).

As for `CC1=C2[C@@H](CCc3ccccc3)OB(O)C[C@@H]2[C@@H]2C(=O)C=CC(=O)[C@@H]2C1`, the z-score is -0.055 (inactive).

On to `[N-]=[N+]=NCc1ccccc1C[C@]1(C(=O)NCCN2CCOCC2)COC(c2ccc(OCCCO)cc2)=N1`, for which the z-score is -0.383 (inactive).

For the molecule `COc1ccc(CCNC(=O)[C@@H]2c3ccccc3C(=O)N(Cc3ccccc3)[C@H]2c2ccc(CO)cc2)cc1`, the z-score was -0.539 (inactive).

Take `C=CC[C@@]1(C(=O)NCC(O)CO)N=C(c2ccc(OCCCO)cc2)O[C@@H]1c1ccccc1` (stereo partly specified): the z-score is -0.108 (inactive).

Consider `CO[C@H]1O[C@H](CO)[C@@H](OC(=O)Nc2cccc(F)c2)[C@H](OC(=O)Nc2ccc3c(c2)OCO3)[C@H]1OC(=O)Nc1ccc2c(c1)OCO2`, for which the z-score was 1.48 (inactive).

In the case of `COc1ccc(C#Cc2ccc3c(c2)[C@]2(C(=O)N3)[C@H](c3ccc(OCCO)cc3)N3[C@H](c4ccccc4)[C@H](c4ccccc4)OC(=O)[C@H]3[C@@H]2C(=O)N2CCN(c3ncccn3)CC2)cc1`, the z-score was 1.92 (inactive).
